About 1,400 (4.5%) of roughly 31,000 sequences were called active. Many of the other results were omitted from the sample, so actives are more common in it than they were. Values without a mark were called inactive.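 Rule for the calls: active = median seed-adjusted z-score above 1 or below -1; inactive = the rest.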

This assay can be described thus: Novel Modifiers of Survival Motor Neuron (SMN) Protein: Gene Identification via Genome-wide siRNA Screen.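 Note: luminescence tracks full-length SMN protein made from the SMN2 reporter.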 Particulars: HEK293T SMN2-luciferase reporter, siRNA knockdown, 72 h; actives lie on both sides. The text has this: Spinal muscular atrophy (SMA) is the most common neuromuscular autosomal recessive disorder and one of the leading genetic causes of infant death. SMA results from mutations inducing loss of function or deletion in the survival of motor neuron-1 gene (SMN1), leading to deficiency of the survival motor neuron (SMN) protein. Although a second nearly identical gene, SMN2, is retained in humans, its expression primarily produces an aberrantly spliced isoform that is largely unstable and quickly degraded. We performed a genome-wide RNAi screen using a cell-based reporter assay to identify genes and pathways that modulate SMN protein stability. The screen identified over 200 genes that led to the greatest increase or decrease in luciferase expression.
Using HEK293T cells stably expressing a luciferase reporter that combines the promoter and splicing based cassettes in tandem with the major portion of the native SMN2 cDNA with luciferase, we performed a genome-wide RNAi screen to identify modulators of SMN protein levels. Luciferase is expressed when full-length SMN protein is generated with luminescence signal proportional to SMN protein levels. Our luciferase-based reporter assay was used to screen Ambion Silencer Select Human Druggable Genome siRNA library (10418 genes, 3 unique siRNAs per gene) using lipid-based reverse transfection.
Briefly, 1 pmol of each siRNA was spotted to a well of a 384-well plate (Corning, Corning, NY) and 20 microL of serum-free DMEM containing […] of Lipofectamine RNAiMax (Life Technologies, Carlsbad, CA) was then added to each well. Transfected cells were maintained at 37 degrees C in 5% CO2 for 72 hours, 20 microL of ONE-Glo Reagent (Promega) was added to wells for luciferase quantification. Raw luminescence reads were normalized to Ambion(R) Silencer(R) Negative Control #2 siRNA, then log10 transformed. A robust statistical measure of median absolute deviation (MAD) to standardize siRNA activities from each screen. Common Seed Analysis was used to help prioritize clean hits as opposed to those appearing to arise from seed based off-target effects. Candidate modulators were defined as the genes having a MAD score greater than 1.0 or less than -1.0.
A general note: In a reporter assay the amount or activity of a reporter protein is the signal.
As to AGUCCAAGGUGAUUACGCUTT against CPSF1, the median seed-adjusted z-score is 3.29 (active).

As for CUCUCUAUAUUGAAACCAATT against CHN1, the median seed-adjusted z-score is 2.1e-05.

AGAACUGCGUGACUAUACATT against ZNF417: the median seed-adjusted z-score was 0.0205.

For the sequence CAGCUUCAGGAGAAUGAAATT against PPP1CC, the median seed-adjusted z-score was -0.344.

On to GGAAGUAAAUGUUGUUUUATT against CCL11, for which the median seed-adjusted z-score is -0.221.

As for CGCUCACAGUCAUACACGUTT against SLC39A7, the median seed-adjusted z-score was 0.0554.

For the sequence GAAAUACAAGGAAUCUGAATT against TMTC4, the median seed-adjusted z-score was -1.16 (active).

ACUUGGAUCAUUUCCCUGATT against SLC13A5: the median seed-adjusted z-score was 0.

In the case of CCACCUUACUUUCCUGAAUTT against TMEM171, the median seed-adjusted z-score was 0.278.

Consider CAAACGUAUUAGUUCAGCATT against KIF20B, for which the median seed-adjusted z-score was 0.

In the case of AGCUAGGCCUGGAUAUCGATT against KRT83, the median seed-adjusted z-score was 1.15 (active).

On to GGACUACUAUGCCACUGCUTT against SSTR4, for which the median seed-adjusted z-score was -0.00217.

For the sequence GUGACGGCUUUAGACCUGATT against PRTFDC1, the median seed-adjusted z-score is 0.493.

GCAGAAAAGAACAACUUGUTT against RAB11B: the median seed-adjusted z-score was -0.857.

As to GCAAAGCUCUAAAGCCCAATT against TXNDC12, the median seed-adjusted z-score is -0.154.

For GGAGGUCUCCUACAUCAAATT against ZAN, the median seed-adjusted z-score is 0.736.

Regarding CAAUAGUAAAGGGAUAUAATT against MED27, the median seed-adjusted z-score was -1.62 (active).

For GGAAGAAAUUAGCUAAAAATT against MKI67IP, the median seed-adjusted z-score was 0.426.

Take GAUCAGGACUUUAUGUUCATT against ZNF225: the median seed-adjusted z-score was 0.0761.

With CUUGAUGACUCUAAACCUATT against RUNX2, the median seed-adjusted z-score is 0.335.

Take CGAGUGAAGUGGGAUGAGATT against STARD5: the median seed-adjusted z-score is -0.0333.

GGAAAAACCUUCUACCUGATT against ZNF12: the median seed-adjusted z-score is -0.144.

In the case of GACGAAUCACUGCAGUUUATT against GOSR2, the median seed-adjusted z-score was -1.25 (active).

In the case of CGAGACGUAUUAUAUCUUUTT against COL4A3BP, the median seed-adjusted z-score is 0.0391.

On to GGUAAUCUUUAUGAAGAGATT against GCM1, for which the median seed-adjusted z-score is 0.0197.

Turning to CCCUAUCCAUGUUCCAUGUTT against HDAC10, the median seed-adjusted z-score was -0.165.

With GGCUUAAACUUAGAGUCAATT against MYLIP, the median seed-adjusted z-score was 0.652.

Turning to CAUACGAGGUAUUAUCAAATT against DNAJB7, the median seed-adjusted z-score is 0.684.

For AGAAGAUCGGAAUUCUUUATT against RGPD5, the median seed-adjusted z-score is -0.0931.

As for GAAGUAUGAAGAAGAAGUATT against KRT83, the median seed-adjusted z-score was 1.15 (active).

With GGACAUCUGGGUGAAGUUUTT against SNRPF, the median seed-adjusted z-score is -2.66 (active).

For CAACCAAGGUCAGUCUUAUTT against TFCP2L1, the median seed-adjusted z-score was -0.246.

For CCACAUCUCUACUCGUGAATT against ULK4, the median seed-adjusted z-score is 0.0834.

Turning to CAACGACAGCAGUCCCAUUTT against EGR1, the median seed-adjusted z-score was 0.0836.

As for CAAAUACCGUUAAGCUGGATT against HBA1, the median seed-adjusted z-score was -1.03 (active).

On to GAGGUUUUCCAGACGGUGATT against EHD3, for which the median seed-adjusted z-score is 0.569.

For the sequence GCAACUCCAUGUUUCAUAATT against PRMT1, the median seed-adjusted z-score is -0.596.

For GCAUAGGCCCAGUAACUUATT against SLC25A34, the median seed-adjusted z-score was -0.256.

Turning to GCAGAAGAAAGAACCCGUUTT against DYNC1I1, the median seed-adjusted z-score is -0.716.

For GGGCGGUACUUUACAACUATT against KCTD9, the median seed-adjusted z-score was 1.31 (active).

With UGGGAAUGGUAGAAACAAATT against PPIL1, the median seed-adjusted z-score was 0.166.

Regarding CUCUUUCAAGUAUGAGACATT against INHA, the median seed-adjusted z-score was 0.231.

Consider GGAUGAAGGUAGUUACGUUTT against RAVER2, for which the median seed-adjusted z-score is -0.258.

With CGCCUACACUCCUACGUGUTT against ZDHHC24, the median seed-adjusted z-score is -0.695.

GGGUCAUGCAGCAUCAAUATT against ITGAM: the median seed-adjusted z-score is -1.56 (active).

In the case of GAGGUACGCUGGUUCUACATT against DDHD1, the median seed-adjusted z-score is 0.

In the case of CCAUCAACAUCGCAGAUGATT against ABHD11, the median seed-adjusted z-score was -0.189.

For GCAAAGUGCCGAAACAAGATT against ATF3, the median seed-adjusted z-score is -0.000485.

CGACACCAGGAGUACCUCUTT against IKBKE: the median seed-adjusted z-score is 0.122.

For GCAAAUGAGUGUGACCUAATT against RAB38, the median seed-adjusted z-score was -0.165.

For UCCUAAAUGUGACCCGGUATT against ZMYND19, the median seed-adjusted z-score is 0.369.

Regarding CACUCAGCGUGGACCAUUUTT against HCN3, the median seed-adjusted z-score is 0.301.

As for CAACCUUAUUAUCAUUGAATT against SF3B3, the median seed-adjusted z-score was -2.53 (active).

For GCCUUCACGUCUGAACAUATT against GAD2, the median seed-adjusted z-score was 0.0588.
